Some test systems named below: SR leukemia; RPMI-8226 leukemia; OVCAR-8 ovarian; OVCAR-5 ovarian; OVCAR-4 ovarian; SK-OV-3 ovarian; IGROV1 ovarian; OVCAR-3 ovarian; HS 578T breast; NCI/ADR-RES ovarian.
Common to all, as to test: NCI-60 one-dose screen, 48 h (100 = growth as untreated, 0 = no growth, -100 = all killed)
What all share (conditions): 10 µM unless noted

Results on 13 compounds are retold here after PubChem BioAssay (NCI).

About 83,000 compounds went through this panel and 20% of them were active in at least one assay; those are over-represented in the sample as a whole.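 Values shown are percent growth following 48 h exposure of cells in 96-well plates to a single concentration of compound; below 10 was considered active.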 A number with no mark means an inactive call. Activity calls are given as the source filed them.

As to `COc1cccc(CCN2C(=O)CCC3=C2CCC3=O)c1`, the growth in the assay with SR leukemia is 102%; with RPMI-8226 leukemia, 98.1%; in the assay with OVCAR-8 ovarian, 108%; in the assay on OVCAR-5 ovarian, 104%; with OVCAR-4 ovarian it was 104%; in the assay with SK-OV-3 ovarian, 102%. Besides, the growth with IGROV1 ovarian is 103%; in the assay on OVCAR-3 ovarian, 114%; in the assay on HS 578T breast, 130%; with NCI/ADR-RES ovarian, 104%.
`CC(C)OP(=O)(OC(C)C)c1ncc(-c2ccc(C(F)(F)F)cc2)c(NC2CCCCCC2)n1`: the growth was -30.3% [33.3 µM] (active) in the assay on SR leukemia; -40.7% [33.3 µM] (active) in the assay on RPMI-8226 leukemia; 0.0612% [33.3 µM] (active) in the assay on OVCAR-8 ovarian; -89.1% [33.3 µM] (active) in the assay on OVCAR-5 ovarian; 2.6% [33.3 µM] (active) in the assay on OVCAR-4 ovarian; 8.69% [33.3 µM] (active) in the assay on SK-OV-3 ovarian. Besides, the growth in the assay with IGROV1 ovarian is -11.2% [33.3 µM] (active); with OVCAR-3 ovarian, -96.8% [33.3 µM] (active); with HS 578T breast, -30.1% [33.3 µM] (active); with NCI/ADR-RES ovarian it was 3.22% [33.3 µM] (active).
For `CCOc1cc(/C=C/C(=O)CC(=O)/C=C/c2ccc(OC(=O)CNc3nc4ccc(OC)cc4s3)c(OCC)c2)ccc1OC(=O)CNc1nc2ccc(OC)cc2s1`, the growth was -27.3% (active) with SR leukemia; -27.2% (active) with RPMI-8226 leukemia; 28.6% in the assay with OVCAR-8 ovarian; 99% in the assay with OVCAR-5 ovarian; 69.5% in the assay on OVCAR-4 ovarian; 89.5% in the assay on SK-OV-3 ovarian. Also, the growth in the assay with IGROV1 ovarian is -26.5% (active); in the assay on OVCAR-3 ovarian it was 77.8%; in the assay on HS 578T breast it was 23%; with NCI/ADR-RES ovarian, 82.3%.
Regarding `Clc1ccc2[nH]cc(-c3cncn3CCc3ccccc3)c2c1`, the growth in the assay on SR leukemia was 41%; in the assay with RPMI-8226 leukemia it was 22.6%; with OVCAR-8 ovarian, 32.9%; in the assay with OVCAR-5 ovarian, 74.7%; with OVCAR-4 ovarian, 14.2%; in the assay with SK-OV-3 ovarian, 41.1%. Also, the growth with IGROV1 ovarian was 69.3%; in the assay on OVCAR-3 ovarian it was 55.4%; with HS 578T breast it was 51.3%; in the assay with NCI/ADR-RES ovarian, 51.1%.
Take `Cc1ccc(/C=C/C(=O)c2ccc(F)cc2)s1`: the growth in the assay with SR leukemia is 10.3%; with RPMI-8226 leukemia, 18.6%; in the assay with OVCAR-8 ovarian, 43.6%; in the assay on OVCAR-5 ovarian it was 85.7%; in the assay with OVCAR-4 ovarian, 81.2%; with SK-OV-3 ovarian, 96.5%. For the same compound, the growth with IGROV1 ovarian is 83%; in the assay with OVCAR-3 ovarian, 87%; in the assay on HS 578T breast, 102%; with NCI/ADR-RES ovarian it was 61.7%.
Take `CSc1nc(N)c2c(n1)N(C)C=NS2(=O)=O`: the growth is 102% in the assay on SR leukemia; 103% with RPMI-8226 leukemia; 102% in the assay on OVCAR-8 ovarian; 93.7% with OVCAR-5 ovarian; 108% with OVCAR-4 ovarian; 117% in the assay with SK-OV-3 ovarian. Also, the growth with IGROV1 ovarian was 119%; in the assay on OVCAR-3 ovarian, 122%; with HS 578T breast, 118%; in the assay on NCI/ADR-RES ovarian, 103%.
For `COc1cc(NC(=O)NCc2ccco2)ccc1-c1ccc(NC(=O)NCc2ccco2)cc1OC`, the growth in the assay on SR leukemia was 55.6%; with RPMI-8226 leukemia, 65.2%; in the assay on OVCAR-8 ovarian, 36.7%; in the assay on OVCAR-5 ovarian it was 96.5%; in the assay with OVCAR-4 ovarian, 60.9%; with SK-OV-3 ovarian it was 69.9%. For the same compound, the growth in the assay with IGROV1 ovarian was 72.9%; in the assay with OVCAR-3 ovarian, 74%; with HS 578T breast, 59.4%; in the assay with NCI/ADR-RES ovarian, 91.2%.
Regarding `COc1ccc([N+](=O)[O-])c(S(=O)(=O)c2ccc(Cl)cc2)n1`, the growth in the assay on SR leukemia is -16% (active); in the assay with RPMI-8226 leukemia, 34.9%; in the assay on OVCAR-8 ovarian, 71.7%; in the assay on OVCAR-5 ovarian, 77.1%; in the assay with OVCAR-4 ovarian it was 68.7%; with SK-OV-3 ovarian it was 97.2%. The growth in the assay with IGROV1 ovarian is 97.1%; in the assay on OVCAR-3 ovarian it was 36.6%; in the assay on HS 578T breast it was 97.9%; with NCI/ADR-RES ovarian, 81.3%.
In the case of `C[C@]12CCC(=O)C=C1CC[C@H]1[C@@H]3C[C@@H](O)[C@](O)(C(=O)CO)[C@@]3(C)C[C@H](O)[C@@]12F`, the growth in the assay with SR leukemia was 96.3%; with RPMI-8226 leukemia, 67.1%; in the assay with OVCAR-8 ovarian, 92.8%; in the assay with OVCAR-5 ovarian it was 86.7%; with OVCAR-4 ovarian, 95.7%; in the assay on SK-OV-3 ovarian, 72.4%. Further, the growth with IGROV1 ovarian was 97.6%; with OVCAR-3 ovarian, 105%; with HS 578T breast, 115%; in the assay on NCI/ADR-RES ovarian, 95.4%.
Regarding `CCNCCCn1c2c(c3ccc(F)cc3c1=O)C(=O)c1cc(OC)cnc1-2`, the growth with SR leukemia was -4.37% (active); in the assay with RPMI-8226 leukemia it was -25.7% (active); in the assay with OVCAR-8 ovarian, -15.1% (active); in the assay on OVCAR-5 ovarian, 3.24% (active); with OVCAR-4 ovarian it was -4.39% (active); in the assay on SK-OV-3 ovarian it was -30.4% (active). Further, the growth is 2.58% (active) with IGROV1 ovarian, -16.9% (active) in the assay with OVCAR-3 ovarian, 14.9% in the assay on HS 578T breast and -29.4% (active) in the assay on NCI/ADR-RES ovarian.
In the case of `CC[C@H]1CN2CCc3cc(OC)c(OC)cc3C2C[C@@H]1CC1NCCc2cc(OC)c(OC)cc21` (stereo not given in full), the growth in the assay on SR leukemia is -9.39% (active); with RPMI-8226 leukemia, -41% (active); with OVCAR-8 ovarian, -20.6% (active); in the assay on OVCAR-5 ovarian it was -12% (active); in the assay on OVCAR-4 ovarian, -9.56% (active); with SK-OV-3 ovarian, -1.2% (active). Further, the growth in the assay on IGROV1 ovarian was -22.9% (active); in the assay with OVCAR-3 ovarian, -30.9% (active); with HS 578T breast it was -12% (active); with NCI/ADR-RES ovarian, -9.95% (active).
For the compound `COC(=O)[C@H](Cc1cn(C)cn1)NC(=O)[C@H](C)NC(=O)Nc1cc(C(F)(F)F)cc(C(F)(F)F)c1`, the growth with SR leukemia was -31.1% [100 µM] (active); in the assay on RPMI-8226 leukemia, -31.7% [100 µM] (active); in the assay on OVCAR-8 ovarian, -68.1% [100 µM] (active); with OVCAR-5 ovarian, -43.8% [100 µM] (active); with OVCAR-4 ovarian, -58.3% [100 µM] (active); with SK-OV-3 ovarian it was -97.5% [100 µM] (active). Further, the growth in the assay with IGROV1 ovarian is -54% [100 µM] (active); in the assay on OVCAR-3 ovarian, -89.4% [100 µM] (active); in the assay on HS 578T breast it was -1.05% [100 µM] (active); in the assay with NCI/ADR-RES ovarian, 79.3% [100 µM].
As for `C1=C(Cc2ccccc2)n2cnc3ncnc(c32)S1`, the growth in the assay on SR leukemia is 36.8%; in the assay on RPMI-8226 leukemia, 28%; in the assay with OVCAR-8 ovarian, 73.5%; with OVCAR-5 ovarian, 70.5%; with OVCAR-4 ovarian, 40.1%; in the assay on SK-OV-3 ovarian, 19.7%. Also, the growth was 86.8% in the assay with IGROV1 ovarian, 15.8% with OVCAR-3 ovarian, 75.3% in the assay with HS 578T breast and 56.7% in the assay with NCI/ADR-RES ovarian.
